Measurements as given in PubChem BioAssay AID1918969 (ICCB-Longwood Screening Facility, Harvard Medical School, 2023).
About 280 (0.15%) of roughly 190,000 compounds were called active. Cut-off read from the data, not from the text of the source: active = inhibition above about 27% (passing the limit was not always enough); inactive = the rest. Many of the other results were omitted from the sample, so actives are more common in it than they were.

These molecules were tested on HCMV UL50-UL53 nuclear egress complex (human cytomegalovirus) (assay: HCMV nuclear egress complex disruptors – biochemical, HTRF (AID 1918969)). Conditions: HTRF UL50-UL53 interaction, normalized percent inhibition; hits give high values; concentration not given here.

Row | SMILES | inhibition
1 | CC(=O)N1c2ccc(S(=O)(=O)N3CCN(c4nc5ccccc5n5cccc45)CC3)cc2CC1C (configuration not stated) | -16.8% (inactive)
2 | CCOCCCNC(=O)N1Cc2c(sc3c2CCCC3)-n2cccc2C1c1ccc(N(C)C)cc1 (configuration not stated) | -33.4% (inactive)
3 | CC1CCN(C(=O)Cn2ncc3c4ccccc4n(Cc4ccccc4)c3c2=O)CC1 | -7.3% (inactive)
4 | CCOC(=O)c1noc2ncnc(N(CC)c3ccccc3)c12 | -26.1% (inactive)
5 | O=C(COc1ccc(-c2nc(-c3ccccc3)no2)cc1)N1CCCC1 | -28.2% (inactive)
6 | COc1ccc(OCC(=O)N2N=C(c3ccc(Cl)cc3)CC2c2ccco2)cc1 (configuration not stated) | -31.7% (inactive)
7 | CC(NC(=O)NCc1ccccc1)c1nc(-c2ccncc2)n[nH]1 (configuration not stated) | 8.4% (inactive)
8 | CC(C)CSc1nccn2nc(-c3ccc(Cl)cc3)cc12 | 15.5% (inactive)
9 | O=C(c1c(F)c(F)c(F)c(F)c1F)N(CCO)Cc1ccccc1 | -6.4% (inactive)
10 | CCc1nc2cccnc2n1-c1ccc(CC(=O)N2CCOCC2)cc1 | -27.2% (inactive)
11 | Cc1ccc(S(=O)(=O)N(C)CC(=O)OCc2nc3ccccc3s2)cc1 | -25.9% (inactive)
12 | Cc1cc(NC(=O)c2ccc(N(C)C)cc2)no1 | 1.2% (inactive)
13 | COc1ccccc1-c1nnc(SCC(=O)Nc2cccc3nsnc23)n1-c1ccccc1 | -31.2% (inactive)
14 | O=C(NC1CCCC1)c1ccc(Br)s1 | -3.7% (inactive)
15 | CCN(CC)S(=O)(=O)c1ccc(N=Nc2c(O)[nH]c(=S)[nH]c2=O)cc1 | -70.2% (inactive)
16 | Cc1c2cnn(CC(=O)NCc3ccco3)c(=O)c2c(C)n1Cc1ccccc1 | -1.5% (inactive)
17 | COC(=O)c1cc(OC(=O)c2cc(OC)cc(OC)c2)cc(C(=O)OC)c1 | 6.8% (inactive)
18 | COc1ccc(CC(=O)OCC(=O)Nc2cc(C)ccc2C)cc1 | 20.6% (inactive)
19 | COc1ccc(C2CC(=O)C3=C(C2)NC(C)=C(C(=O)Nc2ccc(C)cc2)C3c2ccccc2)cc1OC (configuration not stated) | -11.7% (inactive)

Row | SMILES | inhibition
20 | CC(=O)Nc1ccc(N2C(=O)c3cc(C)nn3CC2(C)C(=O)NCc2ccc(Cl)cc2)cc1 (configuration not stated) | -1.4% (inactive)
21 | CCOC(=O)c1c(N)sc2c1CCC(Br)C2=O (configuration not stated) | -67.7% (inactive)
22 | CCOc1ccc(NC(=O)CS(=O)(=O)c2cccc3nsnc23)cc1 | -37.5% (inactive)
23 | CCOc1ccc(N2CC(c3nc4ccccc4n3CCOc3ccc(OC)cc3)CC2=O)cc1 (configuration not stated) | -33.2% (inactive)
24 | COc1ccc(-c2cc(C3CC3)nc3sc(C(N)=O)c(N)c23)cc1 | -38.3% (inactive)
25 | COc1cc(OC)cc(C(=O)N2N=C(c3c(-c4ccccc4)c4cc(Br)ccc4[nH]c3=O)CC2c2ccco2)c1 (configuration not stated) | 0.4% (inactive)
26 | OC(Cc1nc2ccccc2o1)c1ccccc1 (configuration not stated) | -3.6% (inactive)
27 | CC1CCN(S(=O)(=O)c2ccc3ncn(CC(=O)N4CCCCC4C)c(=O)c3c2)CC1 (configuration not stated) | 3.7% (inactive)
28 | CCCc1noc(-c2cc(S(N)(=O)=O)ccc2OC)n1 | 3.5% (inactive)
29 | O=C1c2ccccc2C(=O)C1c1ccccc1F | -3.9% (inactive)
30 | Cc1ccc(S(=O)(=O)C2(C(=O)N3CCc4ccccc43)CC2)cc1 | 1% (inactive)
31 | CCCC1O[C@@H]2CC3C4CCC5=CC(=O)C=CC5(C)C4[C@@H](O)CC3(C)[C@]2(C(=O)CO)O1 (some centres not stated) | -70.7% (inactive)
32 | Nc1nnc2c([nH]c3ccccc32)c1-c1ccccc1 | -61.1% (inactive)
33 | Cc1ccc(Sc2c(C)[nH]n(-c3ccccc3)c2=O)cc1 | -26% (inactive)
34 | COc1nc(N)c(C#N)c(-c2ccccc2)c1C#N | 5.4% (inactive)
35 | Cc1noc(C)c1COc1ccc(C(=O)OCC(=O)Nc2sc3c(c2C(N)=O)CCC3)cc1 | 13.2% (inactive)
36 | CCn1c(=O)c(=O)n(CC)c2cc(N3CCCCC3)c(NC(=O)c3cccc(F)c3)cc21 | -3.5% (inactive)
37 | COc1ccc(OCCCn2c(C3CC(=O)N(c4ccc(F)cc4)C3)nc3ccccc32)cc1 (configuration not stated) | -4.1% (inactive)
38 | Cc1n[nH]c(C)c1Cc1ccc(N)cc1 | -0.1% (inactive)

Row | SMILES | inhibition
39 | CC1CN(Cn2[nH]c(=O)ccc2=O)CC(C)O1 (configuration not stated) | -7.4% (inactive)
40 | COc1ccc(NC(=O)CCCSc2nc3sc(C)c(C)c3c(=O)[nH]2)cc1 | -2.2% (inactive)
41 | Cc1cccc(NC(c2ccccn2)c2ccc3cccnc3c2O)n1 (configuration not stated) | -53.1% (inactive)
42 | Cc1noc(C)c1C(=O)c1c(C)[nH]n(-c2ccccc2)c1=O | -25.3% (inactive)
43 | CCN(CC)S(=O)(=O)c1ccc2c(c1)nc(CCC(=O)OCC#N)n2C | -6% (inactive)
44 | COC(=O)c1sccc1NC(=O)Cn1c(=O)nc(-c2ccccc2F)c2cc(Cl)ccc21 | -19.3% (inactive)
45 | Cc1ccc(NC(=O)c2sc3ncnc(N4CCN(C)CC4)c3c2C)cc1F | -16.4% (inactive)
46 | O=C(Cc1csc(NC(=O)NC2CCCC2)n1)NCCc1c[nH]c2ccccc12 | -1.1% (inactive)
47 | CCOC(=O)C1(c2ccccc2)CCCN1C(=O)CN1C(=O)c2ccccc2C1=O (configuration not stated) | -40.9% (inactive)
48 | CCOC(C(=O)c1ccccc1)c1ccccc1 (configuration not stated) | 1.5% (inactive)
49 | CC1=C(C(=O)OC2CCCC2)C(c2coc3ccc(C)cc3c2=O)C2=C(CC(c3ccco3)CC2=O)N1 (configuration not stated) | -3.1% (inactive)
50 | Cc1ccc(C(=O)NCC(=O)NC2CC2)cc1 | -17.5% (inactive)
51 | CCC(C)NS(=O)(=O)c1cc(C(=O)OC)n(C)c1C (configuration not stated) | -32.5% (inactive)
52 | N#CC(=C=[N-])c1nc2ccccc2nc1-[n+]1cccc(NC(=O)c2ccc(Br)o2)c1 | -17.4% (inactive)
53 | O=C(CC(c1ccccc1)c1ccccc1)NCc1ccco1 | 13.4% (inactive)
54 | Cc1c(OCC(N)=O)ccc2c3c(c(=O)oc12)CCCC3 | 7.5% (inactive)
55 | Cn1cc(CCC(=O)NC2CC2)c2ccccc21 | 0.4% (inactive)
56 | COc1ccc(C2CC2/C(C)=N/O)cc1 (configuration not stated) | -8.3% (inactive)
57 | CCOC(=O)c1cc(Nc2cc(OCC)ccc2OCC)c2cc(C)ccc2n1 | -15.8% (inactive)
